Screening results from PubChem.
Rows were chosen to be rich in hits. Some 1.1% of all compounds tested hit in one or more screens of this group.
HTR5A inv ctr – inverse agonist of human HTR5A in OPRM1-OPRD1 counter-screen; P47898; HTR5A cell line, luminescence, inverse agonism; inhibition, % at 9.3 µM; 0.083% of 340,000 active; in the data active means inhibition mostly above about 23%, no sharp cut-off; inactive means mostly below about 18%;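 further: 0% = cells with DMSO and 100% = no-cell wells with DMSO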
Target sequence (P47898 whole entry, looked up): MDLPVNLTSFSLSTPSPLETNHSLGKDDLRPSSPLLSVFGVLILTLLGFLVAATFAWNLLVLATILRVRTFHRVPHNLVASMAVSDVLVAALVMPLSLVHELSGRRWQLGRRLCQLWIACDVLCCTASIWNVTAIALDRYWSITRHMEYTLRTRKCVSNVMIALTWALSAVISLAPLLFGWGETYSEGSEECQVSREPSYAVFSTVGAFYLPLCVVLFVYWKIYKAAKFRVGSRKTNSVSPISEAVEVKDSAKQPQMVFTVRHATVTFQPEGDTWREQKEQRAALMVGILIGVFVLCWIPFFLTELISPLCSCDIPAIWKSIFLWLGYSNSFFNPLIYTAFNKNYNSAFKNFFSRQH
MOR-DOR inv ag-1 – mu-delta opioid heterodimer inverse agonism; P35372+P41143; 0.21% of 340,000 active; cell-based MOR-DOR heterodimer luminescence; AID 504357; inhibition, % at 9.3 µM; in the data active means inhibition above about 22%, passing the limit was not always enough;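 further: 0% = cells with DMSO and 100% = wells without cells with DMSO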
MOR-DOR ag-1 – agonists of human mu-delta opioid receptor heterodimerization | P35372+P41143 | 0.3% of 340,000 active | cells, OPRM1-OPRD1 heterodimerization, luminescence | AID 504326 | activation, % at 9.3 µM; in the data active means activation above about 18%;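 further: 0% = vehicle-treated cells and 100% = reference agonist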
HTR5A ag – activates human HTR5A in OPRM1-OPRD1 agonist counter-screen; HTR5A agonist assay, luminescence, cell-based; activation, % at 9.3 µM; 0.61% of 340,000 active; AID 504692; in the data active means activation mostly above about 9.5%, no sharp cut-off; inactive means mostly below about 7.6%;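 further: 0% = cells with vehicle only and 100% = reference agonist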
OPRM1-D1 inv cf – OPRM1-OPRD1 heterodimer inverse agonism, confirmation. inhibition, % at 9.3 µM. 20% of 580 active. cells expressing OPRM1/OPRD1 heterodimer, luminescence. shares compounds with MOR-DOR inv ag-1; in the data active means inhibition above about 32%;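 further: 0% = cells with DMSO and 100% = wells lacking cells with DMSO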
HTR5A inv count – HTR5A inverse agonism, opioid heterodimer counter-screen | HTR5A-expressing cells, luminescence | shares compounds with MOR-DOR inv ag-1 | inhibition, % at 9.3 µM | 580 tested, under 10 active;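 further: 0% = cells with DMSO and 100% = no-cell wells with DMSO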
MOR-DOR inv ag-2 – counter-screen for HTR5A inverse agonists: OPRM1-OPRD1 heterodimerization inverse agonism. inhibition, % at 9.3 µM. AID 504912. 190 tested, under 10 active. shares compounds with HTR5A inv ctr. U2OS counter-screen cells, complementation luminescence;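 further: 0% = cells with DMSO and 100% = wells without cells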
HTR5A inv confrm – confirmation of human HTR5A inverse agonists; shares compounds with HTR5A inv ctr; HTR5A-expressing cells, inverse agonism, luminescence; inhibition, % at 9.3 µM; 190 tested, under 10 active; AID 504916;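 further: 0% = cells with DMSO and 100% = no cells with DMSO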
MOR-DOR ag-2 – counter-screen for HTR5A agonists: OPRM1-OPRD1 heterodimerization agonism; shares compounds with HTR5A ag; U2OS counter-screen cells, complementation luminescence, 3 h; activation, % at 9.3 µM; 13% of 800 active; AID 504913; in the data active means activation above about 18%
HTR5A ag confirm – confirmation of human HTR5A agonists; shares compounds with HTR5A ag; activation, % at 9.3 µM; AID 504915; 17% of 800 active; HTR5A agonist cell assay, luminescence; in the data active means activation above about 17%;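 further: 0% = cells with vehicle only and 100% = full reference agonist response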
Numbers without * were called inactive; i = inactive; · = no result shown. Unless noted, how the calls were made is not given here.

SMILES	HTR5A inv ctr	MOR-DOR inv ag-1	MOR-DOR ag-1	HTR5A ag	OPRM1-D1 inv cf	HTR5A inv count	others
Cc1ccccc1N=C1C(=O)Nc2ccccc21	6.3	56.3*	-10.9	-1.6	-128.4	4.9
Cc1ccc(N/N=C/c2ccncc2)cc1	2.4	31.4	-6.1	-0.7	·	·
COC(=O)c1cccc(C23CC4(C2)[C@H](CN(Cc2ccc(-c5ccccc5)cc2)[C@@H]4c2ccccc2)C3c2ccc(Cl)nc2)c1 (stereo not given in full)	-4.0	18.7	-3.3	1.4	·	·
CCOC(=O)C(C)Oc1cccc2c(=O)n(CC(=O)Nc3ccc4c(c3)OCCO4)ccc12 (stereo not given)	4.3	3.7	-0.6	0.9	·	·
Cc1ccc(N=C2C(=O)Nc3ccccc32)c(C)c1	13.0	54.1*	-9.8	-3.3	21.3	1.9
CN(C)C(CNC(=O)c1cc(-c2ccco2)nc2ccccc12)c1ccccc1 (stereo not given)	1.2	-7.2	1.4	-0.3	·	·
COc1cccc(C(C(=O)NC(C)(C)C)N(C(=O)CCC(=O)Nc2cc(C)on2)C(C)C)c1OC (stereo not given)	12.7	15.1	-2.8	-2.4	·	·
O=C(CSc1nnc(-c2ccccc2Br)o1)N1CCOCC1	24.8*	2.0	-0.4	-9.3	·	·	MOR-DOR inv ag-2=i;HTR5A inv confrm=-64.0
NC(=O)c1cc(Cc2ccccc2)sc1NC(=O)c1ccco1	-9.8	-4.9	0.9	3.0	·	·
OCC1OC(Oc2c[nH]c3ccccc23)C(O)C(O)C1O (stereo not given)	-3.3	57.9*	-10.7	0.9	-4.9	20.5
COC(=O)c1cc(S(=O)(=O)NCC2CCN(CCc3cccs3)CC2)cn1C	40.7*	6.3	-1.2	-0.1	·	·	MOR-DOR inv ag-2=-21.3;HTR5A inv confrm=-2.0
CN1C(=O)C(O)(CC(=O)c2ccccc2O)c2cc(Br)ccc21 (stereo not given)	2.6	67.5*	-13.3	-0.9	-153.0	-33.7
COc1cccc(/C=C/c2ccc3cccc(O)c3n2)c1OC	31.6*	-13.5	2.6	-8.6	·	·	MOR-DOR inv ag-2=-67.5;HTR5A inv confrm=11.6
CCOC(=O)c1c(N)ssc1=S	22.9	34.9*	-6.2	-0.8	19.7	-11.1
CN(C(=O)CO/N=C/c1ccc(Cl)cc1)c1ccccc1	-7.5	1.7	-0.3	2.7	·	·
O=C(NCCc1ccccc1O)c1cc2c(cc1[N+](=O)[O-])OCO2	-15.2	10.8	-2.5	4.0	·	·
CC(=O)OCC1(C)CN(c2ccccc2)N(C(=O)c2ccc(F)cc2)C1=O (stereo not given)	1.2	44.3*	-6.1	-0.5	27.4	-9.4
Cc1cc(Cl)ccc1Oc1ncc(CN2CCN(c3ccccc3)CC2)s1	-22.8	-6.3	1.1	2.6	·	·
COCc1cc(C)nc2sc(C(=O)N3CCCCC3)c(N)c12	11.5	38.5*	-7.4	0.8	i	13.3
CC(C)NC(=O)CN1C(=O)C(=O)c2ccccc21	8.4	46.8*	-9.4	-3.2	-57.6	-163.4
COC(=O)c1ccc(CNC(=O)CSC(C)C(=O)Nc2cc(C)on2)cc1 (stereo not given)	-8.0	7.5	-1.9	3.3	·	·
C/C(=N\Nc1nc(N2CCOCC2)nc(N2CCOCC2)n1)c1cccs1	22.9*	17.8	-3.1	-8.0	·	·	MOR-DOR inv ag-2=-16.8;HTR5A inv confrm=-6.9
O=C(Nc1ccc2c(c1)OCO2)C1CC(c2cccc(Br)c2)=NO1 (stereo not given)	6.0	-0.1	0.0	-1.6	·	·
COc1ccccc1NC(=O)CSc1n[nH]c(-c2ccccn2)n1	39.4*	4.3	-0.6	-14.8	·	·	MOR-DOR inv ag-2=-62.8;HTR5A inv confrm=-2.4
CN(C)c1ccc2nc3c(=O)[nH]c(=O)nc-3n(CC(O)C(O)C(O)CO)c2c1 (stereo not given)	33.2*	29.1	-5.7	-9.1	·	·	MOR-DOR inv ag-2=17.5;HTR5A inv confrm=85.4*
SMILES	HTR5A inv ctr	MOR-DOR inv ag-1	MOR-DOR ag-1	HTR5A ag	OPRM1-D1 inv cf	HTR5A inv count	others
CCn1c(C)nc2cc(C(=O)N/N=C(\C)c3ccc(N4CCOCC4)cc3)ccc21	-18.5	0.4	-0.1	7.5	·	·
O=C(COC(=O)c1ccc(Br)cc1)NCc1ccccc1	-3.7	5.4	-1.2	0.5	·	·
CCN1CCN(c2oc(-c3ccccc3)nc2S(=O)(=O)c2ccc(C)cc2)CC1	1.7	5.2	-0.8	-1.9	·	·
COc1cccc(C(C(=O)NC(C)(C)C)N(C(=O)CCC(=O)Nc2cc(C)on2)C(C)(C)C)c1OC (stereo not given)	91.0*	1.2	-0.2	-25.7	·	·	MOR-DOR inv ag-2=-5.5;HTR5A inv confrm=3.8
C=CCn1c(Cc2cccc3ccccc23)n[nH]c1=S	28.2*	-4.0	0.8	-8.1	·	·	MOR-DOR inv ag-2=2.4;HTR5A inv confrm=2.1
Cc1ccc(OCCCN2C(=O)C(=O)c3cccc(C)c32)cc1	2.7	45.0*	-8.3	-1.0	12.3	5.1
CCc1ccc2c(c1)C(=O)C(=O)N2CCS(=O)(=O)c1ccccc1	12.8	45.5*	-8.6	-3.1	-27.9	-17.3
Cc1ccccc1OCCN1C(=O)C(=O)c2cccc(C)c21	-10.4	58.0*	-9.3	2.0	-223.8	-55.4
CCOc1cc(N2CCOCC2)c(OCC)cc1NC(=O)c1oc2ccccc2c1C	23.6*	-10.7	2.1	-8.4	·	·	MOR-DOR inv ag-2=-29.9;HTR5A inv confrm=4.2
Fc1ccc(-c2csc(=S)[nH]2)cc1	7.3	3.4	-0.6	-2.6	·	·
COCCN(C(=O)COC(=O)CCn1c(C)csc1=O)c1c(N)n(Cc2ccccc2)c(=O)[nH]c1=O	20.2	11.4	-2.2	-8.2	·	·
COc1ccc(Cl)cc1C(=O)NNC(=O)COC(=O)CCN=C1NS(=O)(=O)c2ccccc21	71.3*	29.0	-5.6	-29.2	·	·	MOR-DOR inv ag-2=-19.9;HTR5A inv confrm=-137.9
CCc1ccc(C(=O)NNc2ccc(Cl)cc2)cc1	6.2	39.4*	-8.0	-6.7	14.2	1.0
C/C(=N\N=C1\NC(=O)CS1)c1cccs1	36.0	14.1	-2.7	3.9	·	·
Cc1ccc2nsnc2c1NC(=S)NC(=O)c1ccco1	3.8	7.7	-1.4	-1.5	·	·
O=C(CC1(O)C(=O)Nc2ccccc21)c1ccc(-n2cnnn2)cc1 (stereo not given)	14.8	40.1*	-8.8	-4.4	32.8*	-1.2
Cc1ccccc1N(CC(=O)NCCSc1ccccn1)S(=O)(=O)c1ccccc1	-5.3	18.4	-3.6	2.0	·	·
Cc1c(Cl)cccc1NC(=S)N(Cc1cccs1)C1CCCC1	-11.2	-1.7	0.3	0.7	·	·
Cn1nc(C(=O)OCC(=O)N2CCc3ccccc32)c2ccccc2c1=O	-6.8	12.9	-2.2	1.8	·	·
COc1ccc(/C=C/c2ccc3cccc(O)c3n2)c(OC)c1OC	34.8*	12.7	-2.6	-9.3	·	·	MOR-DOR inv ag-2=-57.7;HTR5A inv confrm=28.1
N#CC(C#N)=NNc1ccc([N+](=O)[O-])cc1	-15.0	30.9*	-5.8	15.3*	9.1	-10.6	MOR-DOR ag-2=-0.7;HTR5A ag confirm=3.3
